The campaign covered roughly 47,000 compounds. About 2,500 (5.3%) were called active. No stated cut-off is given here; in the data, active means inhibition above about 30%; inactive means the rest. Shown is part of a subset that was picked to be rich in actives. *1 amine or outer side, *2 acyl side, *3 side chain or, on linkers, in order; H or OH if unused. Where a SMILES comes first, the peptide text is derived from it. [ ]: non-standard residue; d: D form. ξ: configuration not given here. ξβ3hGly(undecyl) = CCCCCCCCCCCC(CC(=O)[*:2])N[*:1]

Ubiquitin carboxyl-terminal hydrolase 30 (Homo sapiens), sequence (Q70CQ3 whole entry, looked up): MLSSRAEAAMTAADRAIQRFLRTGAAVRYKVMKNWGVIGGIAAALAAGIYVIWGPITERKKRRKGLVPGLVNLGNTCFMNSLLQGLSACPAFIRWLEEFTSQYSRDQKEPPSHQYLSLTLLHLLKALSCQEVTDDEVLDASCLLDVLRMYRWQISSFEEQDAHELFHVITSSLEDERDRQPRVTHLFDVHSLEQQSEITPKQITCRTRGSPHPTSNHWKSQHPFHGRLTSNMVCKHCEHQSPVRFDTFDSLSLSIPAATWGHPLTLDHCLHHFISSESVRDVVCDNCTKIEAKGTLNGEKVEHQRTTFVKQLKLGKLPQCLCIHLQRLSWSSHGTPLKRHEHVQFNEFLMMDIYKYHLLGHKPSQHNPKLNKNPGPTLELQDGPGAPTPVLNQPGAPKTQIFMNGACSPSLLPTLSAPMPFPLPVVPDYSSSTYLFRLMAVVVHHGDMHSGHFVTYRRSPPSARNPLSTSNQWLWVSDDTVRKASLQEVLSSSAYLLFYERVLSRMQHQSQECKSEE

This experiment concerns the target Ubiquitin carboxyl-terminal hydrolase 30 (Homo sapiens) (UniProt Q70CQ3). The experiment can be described thus: inhibitors of human USP30 deubiquitinase (AID 1645860). To be noted: purified USP30, Ub-rhodamine cleavage fluorescence; at 25 µM; stronger effect = higher value.
By inhibition is commonly meant the drop in the measured response relative to a control, in per cent. On to `COc1ccc(-c2ocnc2C(=O)NCc2ccc(OC)c(OC)c2)cc1`, for which the inhibition is -6.37% (inactive).
On to `CN(CC(=O)Nc1ccc(F)cc1Cl)Cc1ccc2c(c1)OCO2`, for which the inhibition is -9.47% (inactive).
For `CN1CC(=O)N(C2CCCNC2)Cc2c(NC3CCc4ccccc43)ncnc21` (stereo not given) the value was 69.8% (active); for `COc1ccccc1Nc1nc(-c2cnc(N3CCCC3)nc2C)cc(=O)[nH]1`, 23.2% (inactive); for `CC(C)n1cnc2c1C(C(=O)N1CCN(C)CC1)N(Cc1ccccc1)CC2` (stereo not given), 9.34% (inactive).
For `Cc1nc(-c2ccc(C)c(S(=O)(=O)NC3CCCC3)c2)cs1` the value was -1.27% (inactive); for `O=C(O)C[C@@H]1CCN(C(=O)C2CCCCC2)C[C@@H]1CC1=NCCc2ccccc21`, -65% (inactive); for `O=C(CN(Cc1ccccc1Cl)S(=O)(=O)c1ccccc1F)NC(c1ccccc1)c1ccccc1`, 33.4% (active).
As for `O=C(COC(=O)c1ccc(F)c(S(=O)(=O)N2CCOCC2)c1)NCc1ccc2c(c1)OCO2`, the inhibition was -3.24% (inactive).
For `CC(OC(=O)c1cn(-c2ccccc2)nc1-c1cccnc1)C(=O)Nc1cccc(S(=O)(=O)N(C)C)c1` (stereo not given) the value was 55.1% (active); for `CCOc1ccc(Nc2cc(C(=O)NCCN3CCCC3)c3ccccc3n2)cc1`, 29.9% (inactive).
`Cc1noc(C)c1CSc1ccccc1C(=O)N(C)Cc1ccc2c(c1)OCO2`: the inhibition is 25.1% (inactive).
For `Cc1cc(=O)oc2c(C)c(OC(C)C(=O)NCc3ccncc3)ccc12` (stereo not given) the value was 6.63% (inactive); for `Cc1ccc(S(=O)(=O)NC2=NC(c3ccccc3)c3cc(Cl)ccc3N2)cc1` (stereo not given), 43.7% (active); for `COc1ccc(C2CC(=O)c3cnc(NC(=O)c4cc(OC)c(OC)c(OC)c4)nc3C2)c(OC)c1` (stereo not given), 24.2% (inactive).
As to `CCN1CCCCC12Cc1ccccc1CN(S(C)(=O)=O)C2` (stereo not given), the inhibition was 1.88% (inactive).
For `O=C(Nc1cc(-c2ccccc2)nn1C1CCS(=O)(=O)C1)c1ccccc1F` (stereo not given) the value was -4.62% (inactive); for `Cc1ccc(F)c2c(=O)c3c([nH]c12)CCN(CC(=O)Nc1cccc(C#N)c1)C3`, -178% (inactive); for `COc1cccc(NC(=O)Nc2nccn(-c3ccccc3)c2=O)c1`, 39.1% (active).
For `O=C(c1ccccc1)c1ccc(NC2CCCc3ccccc32)c([N+](=O)[O-])c1` (stereo not given) the value was -121% (inactive); for `Cc1ccc(F)cc1NC(=O)CN(C)Cc1ccc2c(c1)OCO2`, -0.987% (inactive); for `Cc1ccc(Nc2nc(C(=O)NCCN3CCCCC3C)cc3occc23)cc1Cl` (stereo not given), -102% (inactive).
As for `Cc1c(C(=O)O)[nH]c2ccccc12`, the inhibition was -68.1% (inactive).
For `COc1ccccc1OCc1nc(C)c(C(C)=O)s1` the value was 6.92% (inactive); for `CC(C(=O)N1c2ccccc2NC(=O)C1(C)C)N1CCCC1c1ccc2c(c1)OCCO2` (stereo not given), -221% (inactive).
For `CC(=O)CCC(=O)Nc1ccc(-c2nnc3n2CCCCC3)cc1` the value was -1.55% (inactive).
For `Cc1ccc(NC(=O)c2ccc3c(c2)N(S(C)(=O)=O)CC3)cc1C` the value was -53.8% (inactive).
For the molecule `Cc1ccccc1NC(=O)Cc1csc2nc(-c3ccc(F)cc3)cn12`, the inhibition is 88.4% (active).
On to `Cc1ccccc1CNS(=O)(=O)c1c[nH]c2ncccc12`, for which the inhibition was -1.83% (inactive).
For `O=C(c1ccc(N2CCCC2)nn1)N1CCN(c2ccccn2)CC1`, the inhibition is 3.65% (inactive).
For `COc1ccc(CNC(=O)c2[nH]nc3c2CCc2ccccc2-3)cc1` the value was 49.8% (active); for `COc1ccc(C)cc1NC(=O)COC(=O)C1(c2ccccc2F)CCCC1`, 22.5% (inactive); for `COc1ccc(C(NC(=O)CN(C)Cc2ccc3c(c2)OCO3)c2ccccc2)cc1` (stereo not given), 42% (active).
With `Cc1cccc(NC(=O)c2cccn2Cc2noc(C3CC3)n2)n1`, the inhibition was -19.2% (inactive).
Regarding `COc1cccc(CNC(=O)C2(C)Oc3cccnc3N(C)C2=O)c1` (stereo not given), the inhibition is -5.25% (inactive).
For `CCC(C(=O)Nc1ccc(-c2cn3cccnc3n2)cc1)c1ccccc1` (stereo not given) the value was -89.6% (inactive); for `O=C1NCCCC12CCN(Cc1cnc3ccccc3n1)CC2`, 10.3% (inactive); for `CC(C)c1noc(-c2ccc(-n3cnc(C(=O)NC4CC4)c3)nc2)n1`, 1.32% (inactive).
For `Cc1ccc(S(=O)(=O)NCc2c(-c3ccccc3)c3cc(C)ccc3[nH]c2=O)cc1` the value was -9.29% (inactive).
For `Cc1c(S(=O)(=O)N2CCCCC2)c(C)n(C)c1-c1nnc(C2CCC2)o1` the value was 3.55% (inactive).
In the case of `COc1ccc(N(CC(=O)NCc2ccco2)S(=O)(=O)c2ccccc2[N+](=O)[O-])c(OC)c1`, the inhibition is 3.13% (inactive).
For `CCOc1ccc(S(=O)(=O)N2CCCCC2)cc1NC(=O)c1ccc(C#N)cc1` the value was 11.5% (inactive).
For `COC(=O)c1ccc(C2c3[nH]c4ccccc4c3C[C@H]3C(=O)N(CC4CCCO4)CC(=O)N23)cc1` (stereo not given in full) the value was -26.4% (inactive); for `COc1ccc(-c2cc(=O)oc3c(C)c(OCc4ccccc4F)ccc23)cc1`, 44% (active).
For `CCC(=O)c1ccc(OCC(=O)Nc2ccc3nc(C)sc3c2)cc1` the value was -168% (inactive).
`O=C(Nc1ccc(N2CCN(c3ccccc3)C2=O)nc1)c1ccc2c(c1)OCO2`: the inhibition is -9.55% (inactive).
On to `CC(=O)Nc1ccc(C(=O)NCCn2c(C)nc3ccccc32)cc1`, for which the inhibition was 27.4% (inactive).
For `O=C(Nc1ccc(Oc2ccccc2F)cc1)C1CCN(Cc2cccc(O)c2)CC1` the value was 23% (inactive).
Consider `Cc1ccc(CNC(=O)CCCn2c(=O)c3sccc3n(CC(=O)OCc3ccccc3)c2=O)cc1`, for which the inhibition is 70.7% (active).
In the case of `Cn1cc(-c2nc(C(=O)Nc3ccc(F)cc3)cs2)c2cccnc21`, the inhibition is 62.1% (active).
As to `COc1ccc(NC(=O)CSc2cn(Cc3ccccc3C)c3ccccc23)c(OC)c1`, the inhibition was 8.78% (inactive).
For `CN(C(=O)CSCc1nc(-c2ccc(F)cc2)no1)c1ccc(F)cc1` the value was -1.42% (inactive); for `CC(C)(C)CC(=O)N1CCN(c2ccc(N3CCCC3)nn2)CC1`, -15.1% (inactive); for `CC1(C)OC(=O)[C@@]2(C)N[C@]1(C)C[C@@H]2C(=O)Nc1ccc(O)cc1`, -11.1% (inactive).
With `CNC(=O)c1cc(-c2ccccc2)c(N2CCOCC2)s1`, the inhibition is -0.0877% (inactive).
For `Fc1cc(F)cc(CNc2cc(-n3ccnc3)ncn2)c1` the value was 0.587% (inactive).
For `Cc1ccccc1CC(=O)Nc1ccc(-n2ccnc2C)nc1` the value was -47.4% (inactive).
For `Cc1nc(-c2cccc(S(=O)(=O)Nc3ccccc3C)c2)no1` the value was -3.5% (inactive); for `CSc1ccccc1NC(=O)c1ccc(N2CCCC2)nn1`, 77.3% (active).
With `O=S(=O)(c1ccc(Cl)c(-c2nnc(-c3ccccc3)o2)c1)N1CCOCC1`, the inhibition is 8.47% (inactive).
Turning to `CSc1cccc(NC(=O)CCn2c(=O)c3cccn3c3ccccc32)c1`, the inhibition is 32.6% (active).
For `CC(C)c1nc2oc3c(N4CCN(CCO)CC4)ncnc3c2c2c1CCC2` the value was 18.4% (inactive); for `CCCCCCCCCCCC1CC(=O)NC(CC(N)=O)C(=O)NC(Cc2ccc(O)cc2)C(=O)NC(CC(N)=O)C(=O)NC(CCC(N)=O)C(=O)N2CCCC2C(=O)NC(CC(N)=O)C(=O)NC(CO)C(=O)N1` (stereo not drawn) (cyclo([ξβ3hGly(undecyl)]NYNQPNS); configuration not given here), -32.4% (inactive).
For `O=C(CSc1ncnc2c1oc1ccccc12)NC1CCCC1` the value was 29.2% (inactive); for `Cc1cccc(CN2CCN(CC(=O)NCCN3CCOCC3)C2=O)c1`, -2.8% (inactive); for `COc1ccc(C2=NC3(CCN(Cc4cccc(F)c4)CC3)NC2=O)cc1`, -23.4% (inactive).
For `O=C(Nc1cc(C(F)(F)F)ccc1-n1cnc2ccccc21)c1ccc(S(=O)(=O)N2CCCCC2)cc1` the value was 32.6% (active); for `COc1cccc(-c2cc3c(=O)n(Cc4nc(-c5ccccc5C)no4)ccn3n2)c1`, -2.78% (inactive).
For the molecule `COc1ccc(-c2noc(-c3cccc(OCC(=O)NC(C)C)c3)n2)cc1`, the inhibition is -1.09% (inactive).
With `Cc1ccc(CNC(=O)c2cc(=O)nc3sc(N4CCCC(C)C4)nn23)cc1` (stereo not given), the inhibition was 30.1% (active).
For `O=C(Nc1cnc(N2CCCC2)nc1)c1ccco1` the value was -2.69% (inactive); for `COC(=O)c1cc(NC(=O)c2cccnc2)ccc1N1CCOCC1`, -17.6% (inactive).
As to `COc1cc(OC)cc(C(=O)Nc2cccc(CCc3nc4ccc(C)cc4[nH]3)c2)c1`, the inhibition is 26% (inactive).
For `CC(C)=CCC(O)C1=CC(=O)c2c(O)ccc(O)c2C1=O` (stereo not given) the value was 74.5% (active); for `COc1ccccc1NC(=O)N1CCN(Cc2nc3ccccc3o2)CC1`, 7.46% (inactive); for `Cc1c(-c2nn3c(-c4ccco4)nnc3s2)cccc1[N+](=O)[O-]`, -45.6% (inactive).
For `c1ccc(Cn2nnc3c(N4CCCCC4)ncnc32)cc1` the value was 3.44% (inactive).
Regarding `COc1ccc(CCNC(=O)CCCn2c(=O)c3ccccc3n(CC(=O)OCc3ccccc3)c2=O)cc1OC`, the inhibition was 64.1% (active).
For `CCN1C(=O)CCc2cc(NC(=O)Cc3ccc(OC)c(Cl)c3)ccc21` the value was -7.67% (inactive).
For `CC(=O)N1CCn2c(nnc2C2CCCN2)C1` (stereo not given) the value was 12.2% (inactive); for `CNc1nc(C2CCNCC2)nc2c1CCN(S(=O)(=O)c1ccccc1Cl)C2`, -118% (inactive); for `O=C(COC(=O)C1CCN(S(=O)(=O)c2c(Cl)cccc2Cl)CC1)Nc1ccc2c(c1)CCC2`, 11.6% (inactive).
For `O=C(Cn1c(=O)n(Cc2ccc3c(c2)OCO3)c(=O)c2ccccc21)NCc1ccco1` the value was 33% (active).
With `O=C(CCN1C(=O)c2cccnc2Sc2ccccc21)Nc1cc(F)ccc1F`, the inhibition is 14.9% (inactive).
For `Cc1ccc(C)c(N2CCN(c3nc4ccc(Cl)cc4nc3-n3nc(C)cc3C)CC2)c1`, the inhibition was -8.16% (inactive).

The record behind these values is PubChem BioAssay AID1645860 (Buhrlage Lab, Dana-Farber Cancer Institute and Novartis …, 2021).
